Reference: PubChem BioAssay (NCI)
Compounds without any hit were thinned out: in the full panel of roughly 83,000, 20% have a hit.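 Method: cells in 96-well plates; compound added at one concentration; 48 h incubation; percent growth measured; values under 10 scored active.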 Activity calls are given as the source filed them.

These compounds were tested on A549/ATCC NSCLC (assay: NCI-60 one-dose screen, 48 h (100 = growth as untreated, 0 = no growth, -100 = all killed)). Conditions: 10 µM unless noted.
For C=C1C(=O)O[C@H]2[C@H]1CC/C(COC(=O)C(=O)c1c[nH]c3ccccc13)=C\CC[C@@]1(C)O[C@@H]21, the growth was 9.03% (active). With S=C(c1ccc2c(c1)OCO2)N1CCN(c2ccccc2Cl)CC1 the growth was 98.2% (inactive). CC(C)(C)CC(C)(C)Nc1c(-c2ccncc2)nc2cnccn12 was tested, and the growth was 96.4% (inactive). With COCCN(C(=O)c1ccc(F)cc1F)c1c(N)n(Cc2ccccc2)c(=O)[nH]c1=O the growth was 101% (inactive). With Cc1ccc(N(C(=O)CCc2c[nH]c3ccccc23)[C@H](C(=O)Nc2ccc(Cl)cc2)c2cccc([N+](=O)[O-])c2)cc1 the growth was 73.8% (inactive). In the case of COC(=O)c1c2c(c(C)[n+]([O-])c1C)C(=O)C(NCc1ccc(F)cc1)=CC2=O, the growth is reported as 4.34% (active). In the case of COc1ccc(Cl)cc1NC(=O)C(Br)C(Br)C(=O)O (configuration not stated), the growth is reported as 115% (inactive). O=C1Nc2ccccc2/C1=C/c1cn(C(=O)c2c(Cl)cccc2Cl)c2ccccc12 was tested, and the growth was 36.7% (inactive). For COC(=O)/C=C1\S/C(=N\NS(=O)(=O)c2ccc(C)cc2)N(c2ccccc2)C1=O, the growth was 98.6% (inactive). CCCCCCCC/C=C\CCCCCCCCOc1ccccc1CC(=O)NCC[N+](C)(C)C was tested, and the growth was 71.4% (inactive). With NC(=S)Nc1cccc(O)c1 the growth was 99.8% (inactive). For CCCCCS(=O)(=O)Nc1ccc(C(=O)O)cc1, the growth was 87.4% (inactive). With CCCCCCCCCOc1c(OC)cc(C2CC(=O)Nc3c2c(C)nn3-c2nc3ccccc3[nH]2)cc1OC (configuration not stated) the growth was -56% (active). In the case of C=C1C(=O)O[C@H]2[C@H]1CC/C(CNC(=O)/C=C/c1ccc(Cl)cc1Cl)=C\CC[C@@]1(C)O[C@@H]21, the growth is reported as 20.9% (inactive). With NNC(=O)c1nc(N)n(-c2ccc(S(N)(=O)=O)cc2)n1 the growth was 97.1% (inactive). For C(=N\Nc1ncc(-c2cc3cc4c(cc3o2)OCO4)s1)/c1ccco1, the growth was -10.1% (active). With O=C(/C=C/c1cccc(O)c1)c1cccc(-n2cc(-c3ccc4ccccc4c3)[nH]c2=O)c1 the growth was 61.8% (inactive). With COc1cc(Cn2ncc3ccc(NC(=O)c4cc5ccccc5oc4=N)cc32)cc(OC)c1OC the growth was 50.7% (inactive). For O=C(CC(SCc1ccccc1)c1ccccc1)c1ccccc1 (configuration not stated), the growth was 101% (inactive). CCOc1ccccc1-c1cc(-c2cccs2)c(C#N)c(=O)[nH]1 was tested, and the growth was 91.2% (inactive). With N#CC1=C(NC=O)Oc2c(ccc3ccccc23)C1c1ccccc1 (configuration not stated) the growth was 36.3% (inactive). In the case of COc1cc(C2CC(c3cc(OC)c(OCCCOc4ccc(-n5c(/C=C/c6ccccc6)nc6ccccc6c5=O)cc4)c(OC)c3)=NO2)cc(OC)c1OC (configuration not stated), the growth is reported as 99.7% (inactive). In the case of O=C1Nc2ccc(F)cc2C12Nc1cc(Cl)ccc1S2 (configuration not stated), the growth is reported as 94.9% (inactive). With CCN(CC)CCN1C(=O)c2c(c(C)c3c(oc4cc(O)ccc43)c2C)C1=O the growth was -65.3% (active). In the case of O=C(O)c1ccc2c(c1Cl)C(=O)c1ccccc1C2=O, the growth is reported as 116% (inactive). CN(c1ccccc1)c1ccc2c(c1)OCCC21CC1Nc1cnccc1C(=O)O (configuration not stated) was tested, and the growth was 83.4% (inactive). CC1O[C@@H](OC2[C@H](OC(=O)/C=C/c3ccc(O)c(O)c3)C(COC3O[C@H](C)C(O)C(O)[C@@H]3O)O[C@@H](OCCc3ccc(O)c(O)c3)[C@H]2O)[C@@H](O)C(O)[C@H]1O (some centres not stated) was tested, and the growth was 89.8% (inactive). O=C(CSc1nnc(-c2ccc(NC(=O)c3cccnc3)cc2)o1)Nc1cccc(Br)c1 was tested, and the growth was 95.1% (inactive). CCN1C(=O)N(CC)C2Nn3c(s/c(=C\c4ccc(Cl)cc4Cl)c3=O)=NC21 (configuration not stated) was tested, and the growth was 33% (inactive). In the case of COc1ccc(/C=N/C2=C(C#N)C(c3ccc(OC)cc3)c3ccc4ccccc4c3O2)cc1 (configuration not stated), the growth is reported as 83.7% (inactive). For CCOC(=O)C/C(C)=N\NC(=O)c1ccncc1, the growth was 105% (inactive). In the case of COC(=O)[C@H](CSC)N(C)C(=O)[C@@H]1CSSC[C@@H](NC(=O)c2nc3ccccc3cc2O)C(=O)NCC(=O)N1C, the growth is reported as 59.4% (inactive). For COc1ccc2[nH]c(O)c(C(=Nc3ccc(N(C)C(=O)CN4CCN(C)CC4)cc3)c3ccccc3)c2c1, the growth was 24.2% (inactive). For O=[N+]([O-])c1ccc(N2c3ccncc3Sc3ccncc32)cc1, the growth was 110% (inactive). For COc1ccc(CNC(=O)C(O)C(Cc2ccccc2)NC(=O)c2[nH]c3ccccc3c(=O)c2C)cc1OC (configuration not stated), the growth was 103% (inactive). N#C/C(=C/C=C/c1cccc(Cl)c1)S(=O)c1ccccc1 (configuration not stated) was tested, and the growth was 1.83% (active). With COC(=O)[C@]12CC[C@@H](C)[C@H](C)[C@@H]1C1=CC[C@@H]3[C@@]4(C)C(C=O)=C[C@@](C)(COC(C)=O)C4=CC[C@@]3(C)[C@]1(C)CC2 the growth was 5.26% (active).
